In paper PMC12136788:
Residue numbers refer to the chain shown, from its start. The full ranking holds about 24,000 sequences; the median of “enrichment r” is about 0.99, and the highest 2% start at about 3.7. The list comes from a sample in which the highest values are over-represented; it also holds similar and randomly drawn sequences.

T1: UNK ZnF1-3 (human, UniProt Q9C0B0 31-174)
T1 sequence: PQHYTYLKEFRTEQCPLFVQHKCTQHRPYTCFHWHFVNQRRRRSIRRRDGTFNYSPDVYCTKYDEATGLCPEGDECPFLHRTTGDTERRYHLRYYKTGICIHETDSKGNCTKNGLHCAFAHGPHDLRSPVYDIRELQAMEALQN

B1: chr16:18799448:18799449:-_ENSG00000134419_ENST00000563390|perfect_dup|FALSE|FALSE (ssRNA)
RNA: GGGAGUUCUACAGUCCGACGAUCCCUUCCUGUGAGGUUCACAACAAUCUUCCCAGCUCUGUGAUCAUCAAUGAUCUCAAAUUCACCAAUGUAUCCGUGCUUCAUCAUCACGGUUAAGAACCGAACGAUGACUUUAGAACAUGGCAACAGAGGAUUGAGCAUCA
B2: 99623494_99624154_931_CDS_ENSMUSG00000067567_ENSMUST00000087916|mouse|control|control (ssRNA)
RNA: GGGAGUUCUACAGUCCGACGAUCCUGAAUGGGCACAUUGACACUGUAGUACCGUCCUUUCCCCAGGCCAACAUCAGACAUGUCACCUGUUCCUGGGAAAAAUCCUGGGGAGAACUUGUGCAGGGACACAGUCAUAACCUUCGACAACAGAGGAUUGAGCAUCA
B3: chr9:14812383:14812384:-_ENSMUSG00000031934_ENSMUST00000164273|mus_mus|mus_mus_mus_hu_True|68_88 (ssRNA)
RNA: GGGAGUUCUACAGUCCGACGAUCAUAGCCCAGGUAGAUACACGCUAACAGUAUAACGAUGAGUGUCACCAGCCGGCAGCUAAUGUACUUGAUGAUUAAAUUAUUAGAAUUUUUCUUUGUCUUCAAGUACUGCUCCACAAUUGGCAACAGAGGAUUGAGCAUCA
B4: 37607701_37614754_715_CDS_ENSG00000102710_ENST00000475892|human|control|control (ssRNA)
RNA: GGGAGUUCUACAGUCCGACGAUCGCUCUCAAGCAAAAGUUUGUCUUCCUGGGUCCAUUUGUGGUUAUCACUUGUUAUUGAAUGUACAUCACAAAUUAAAGUCUGCAUUGUUGGACGUAAGAGAAUGUGCCGACUUUGGUAACCCAACAGAGGAUUGAGCAUCA
B5: chr2:183789671:183789672:-_ENSG00000061676_ENST00000360982|hu_hu|FALSE|FALSE (ssRNA)
RNA: GGGAGUUCUACAGUCCGACGAUCUGGCAGGUACACUUGAAUUUCAAAAAUUUAAAACAUAUAUAAAAAGUGGUUAGGGACUAACAUUUGUAUCAACAGUUGAUAAAUGUCUAAGAUUGUUUAUUAUACAGCAGGGUACAAUGGCAACAGAGGAUUGAGCAUCA
B6: chr1:172123744:172123745:-_ENSMUSG00000026667_ENSMUST00000150821|mus_hu|motif|central (ssRNA)
RNA: GGGAGUUCUACAGUCCGACGAUCAAACGCAUUGUUCACACUUUUUAGGAAUAUAGGAAAGUGGAAAAUAAAAGUUCUUUGCGGUUCAGCAGGAAAGAGUUUAAAAGACUUGAAUGGAAAUCAGAAAUUUAGGGAUUUGAGAAACAACAGAGGAUUGAGCAUCA
B7: chr2:183789671:183789672:-_ENSG00000061676_ENST00000360982|hu_hu|motif|central (ssRNA)
RNA: B5 RNA with U81G, A82G
B8: chr11:44378942:44378943:+_ENSMUSG00000019189_ENSMUST00000019333|mus_mus|motif|central (ssRNA)
RNA: GGGAGUUCUACAGUCCGACGAUCUUUAAAUUUAUUAAGACAUUCAGCUAUGUCUGUCAGUCUACAUCCAAAUUUGCGGCGGAAAACAAAGGAAAACCACACCCCACAGUAGGAAUACCAAGUCUGAAAUACACUUUUUUUUGACAACAGAGGAUUGAGCAUCA
B9: chr8:93522421:93522422:+_ENSMUSG00000056608_ENSMUST00000048665|mus_hu|FALSE|FALSE (ssRNA)
RNA: GGGAGUUCUACAGUCCGACGAUCAGACUGGAUCAUUGCUUGAAGAUGAAAAUCAGAAGCAGCUGGAUUGUAAGUAUCUCUAAAUUCUCCAAGUAUUUUCUCCUCAGCACCUUUUAUAAGAUAUGGAUGAUUACAACAUUUCCUCAACAGAGGAUUGAGCAUCA
B10: chr3:102833055:102833056:+_ENSMUSG00000068823_ENSMUST00000029446|mus_mus|motif|central (ssRNA)
RNA: GGGAGUUCUACAGUCCGACGAUCUCAGUAGUAUUUGCUGACUCUUCUUUUUUCAGCACAAGUUCCAAAGGAUGAAAGUUGCGGGUAUUUAAAAAAAGAAAAAAAAAAGAAAAAGAAAAAAAGAAAAAAAAAAGGAGAGCGAGACAACAGAGGAUUGAGCAUCA
B11: chr19:42259214:42259215:+_ENSMUSG00000018820_ENSMUST00000165783|mus_mus|FALSE|FALSE (ssRNA)
RNA: GGGAGUUCUACAGUCCGACGAUCGCUAUAGUGACUGCUGCAGACUCAGAGACACUAGGAAAGUUGCAAGUGUAUAUUUUCUAUCUAAAUUUCUAACUAAAAUUUGCCCUGUUUUAUUCACUGGCCCAAAGGAUUCUUUUUUAACAACAGAGGAUUGAGCAUCA
B12: 142051865_142054343_4063_CDS_ENSG00000114127_ENST00000264951|human|control|control (ssRNA)
RNA: GGGAGUUCUACAGUCCGACGAUCUGACUGUACUUCAUUUUCUUUGGAGAUAUUCAAAGAUGCUAAAAAGUUCUCAAUUCCAGAGUUAGGCUGCUUAUUGGACAUUUUUUGGGACCAACACUCAGCUUUAGGACUCUUACACUCCAACAGAGGAUUGAGCAUCA
B13: chr3:102833055:102833056:+_ENSMUSG00000068823_ENSMUST00000029446|mus_mus|FALSE|FALSE (ssRNA)
RNA: B10 RNA with G82U, G83A
B14: chr8:117878989:117878990:-_ENSG00000164754_ENST00000297338|hu_hu|hu_hu_hu_mus_True|8_8 (ssRNA)
RNA: GGGAGUUCUACAGUCCGACGAUCCCAGAGGCCCUCGUUUACUGAGGACAAAAUGUGCGUAGAACAUUUUUCUUAUUUGCUAUGAAAUAAGAAGAAACCUGGAUCUCGGCGGGGAGCCGGGAGGGGUUGGGUGGCCCGGGAGGGCAACAGAGGAUUGAGCAUCA

Each binder was assayed against T1, UNK ZnF1-3 (assay: nsRBNS (natural sequence RNA bind-n-seq); RBNS binding buffer (assumed for nsRBNS): 25 mM Tris pH 7.5, 150 mM KCl, 3 mM MgCl2, 0.01% Triton X-100, 500 ug/ml BSA, 20 U/ml SUPERase-In, 4 C; UNK is unkempt and MSI1 is Musashi-1; names of the RNAs are library labels; protein concentration not given here; high values mean tight binding).

How did the binding signal turn out when B1 was run?
Its binding signal is 0.793 enrichment R.

How did the binding signal turn out when B2 was run?
The binding signal was 0.68 enrichment R.

With B3 as the binder, how does the binding signal read?
Its binding signal is 1.31 enrichment R.

With B4 as the binder, how does the binding signal read?
The binding signal was 0.803 enrichment R.

Which binding signal does the source give for B5 here?
The binding signal was 4.06 enrichment R.

How did the binding signal turn out when B6 was run?
The binding signal was 3.57 enrichment R.

How did the binding signal turn out when B7 was run?
The binding signal was 6.64 enrichment R.

B8 was tested. Which binding signal did it give?
Its binding signal is 1.46 enrichment R.

Which binding signal does the source give for B9 here?
Its binding signal is 1.27 enrichment R.

How did the binding signal turn out when B10 was run?
Its binding signal is 8.15 enrichment R.

With B11 as the binder, how does the binding signal read?
Its binding signal is 1.32 enrichment R.

For B12, which binding signal is on record?
Its binding signal is 0.644 enrichment R.

B13 was tested. Which binding signal did it give?
The binding signal was 5.11 enrichment R.

B14 was tested. Which binding signal did it give?
Its binding signal is 1.2 enrichment R.
